# ± gives the standard deviation.
# Key:
# Assay in all cases: peptide microarray binding signal (635 nm), min-max normalized on array (fraction of array maximum); higher = stronger binding
# [1] = target: T1, HaloTag-ATRX ADD domain (163-292)
# T1 chain: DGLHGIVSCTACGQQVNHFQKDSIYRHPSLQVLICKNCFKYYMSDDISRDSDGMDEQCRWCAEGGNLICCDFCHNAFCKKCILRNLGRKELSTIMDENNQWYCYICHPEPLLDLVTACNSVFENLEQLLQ
# In short: (§1)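 Triplicate spots of histone 13-mer peptide–cellulose conjugates with a Cy3 tracer were printed on nitrocellulose and probed for 1 h at 4°C with biotin-labelled HaloTag reader fusions (10 nM to 1 μM) plus streptavidin-Alexa Fluor 647 or rabbit histone antibodies (1:10,000 to 1:2,000) plus anti-rabbit Alexa 647. An Axon GenePix 4000B read the 635 nm channel. Binding signal is the spot-triplicate mean intensity after min-max scaling within each library.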
# [2] = target: HaloTag-ING2 PHD (mouse Ing2 200-280)
# In short: as §1
# [3] = target: anti-H3K4me3 antibody ab8580
# In short: as §1
# [4] = target: anti-H3K9me3 antibody ab8898
# In short: as §1
# [5] = peptide region: H4 38-50, peptide modifications: H4K44me1, binder concentration: 1:2,000 dilution
# [6] = peptide region: H4 38-50, peptide modifications: H4K44me1, binder concentration: 1:10,000 dilution
# [7] = peptide region: H4 16-28, peptide modifications: H4R19me2s, binder concentration: 1:2,000 dilution
# [8] = peptide region: H4 16-28, peptide modifications: H4R19me1 H4K20me2, binder concentration: 1:2,000 dilution
# [9] = peptide region: H4 16-28, peptide modifications: H4R19me1 H4K20me2, binder concentration: 1:10,000 dilution
# [10] = peptide region: H4 16-28, peptide modifications: H4R19me2a H4K20me3, binder concentration: 1:2,000 dilution
# [11] = peptide region: H4 16-28, peptide modifications: H4R19me2a H4K20me3, binder concentration: 1:10,000 dilution
# [12] = peptide region: H4 16-28, peptide modifications: H4R19me1 H4K20me3, binder concentration: 1:2,000 dilution
# [13] = peptide region: H4 16-28, peptide modifications: H4R19me1 H4K20me3, binder concentration: 1:10,000 dilution
binder,measurement,setting,value
ARRGGVKRISGLI [H4 38-50 A R R G G V Kme R I S G L I],peptide microarray binding signal,"[1]; peptide region: H4 38-50, peptide modifications: H4K44me1, binder concentration: 50 nM",0.00765 ± 0.00015
same,peptide microarray binding signal,"[1]; peptide region: H4 38-50, peptide modifications: H4K44me1, binder concentration: 500 nM",0.0147 ± 0.0013
same,peptide microarray binding signal,"[2]; peptide region: H4 38-50, peptide modifications: H4K44me1, binder concentration: 10 nM",0.01074 ± 8.4e-05
same,peptide microarray binding signal,"[2]; peptide region: H4 38-50, peptide modifications: H4K44me1, binder concentration: 100 nM",0.0234 ± 0.0011
same,peptide microarray binding signal,[3]; [5],0.00691 ± 0.00072
same,peptide microarray binding signal,[3]; [6],0.00719 ± 0.00029
same,peptide microarray binding signal,[4]; [5],0.00751 ± 0.0003
same,peptide microarray binding signal,[4]; [6],0.00703 ± 0.0019
KRHRKVLRDNIQG [H4 16-28 K R H Rme2s K V L R D N I Q G],peptide microarray binding signal,"[1]; peptide region: H4 16-28, peptide modifications: H4R19me2s, binder concentration: 500 nM",0.000524 ± 1.4e-05
same,peptide microarray binding signal,"[2]; peptide region: H4 16-28, peptide modifications: H4R19me2s, binder concentration: 100 nM",0
same,peptide microarray binding signal,[3]; [7],0.000491 ± 9.2e-05
same,peptide microarray binding signal,[4]; [7],3.02e-05 ± 3.4e-07
KRHRKVLRDNIQG [H4 16-28 K R H Rme Kme2 V L R D N I Q G],peptide microarray binding signal,"[1]; peptide region: H4 16-28, peptide modifications: H4R19me1 H4K20me2, binder concentration: 50 nM",0.00404 ± 8.4e-05
same,peptide microarray binding signal,"[1]; peptide region: H4 16-28, peptide modifications: H4R19me1 H4K20me2, binder concentration: 500 nM",0.00943 ± 0.001
same,peptide microarray binding signal,"[2]; peptide region: H4 16-28, peptide modifications: H4R19me1 H4K20me2, binder concentration: 10 nM",0.00847 ± 0.00051
same,peptide microarray binding signal,"[2]; peptide region: H4 16-28, peptide modifications: H4R19me1 H4K20me2, binder concentration: 100 nM",0.0223 ± 0.0015
same,peptide microarray binding signal,[3]; [8],0.00219 ± 0.0001
same,peptide microarray binding signal,[3]; [9],0.002 ± 4.9e-05
same,peptide microarray binding signal,[4]; [8],0.00116 ± 9e-05
same,peptide microarray binding signal,[4]; [9],0.00254 ± 0.00041
KRHRKVLRDNIQG [H4 16-28 K R H Rme2a Kme3 V L R D N I Q G],peptide microarray binding signal,"[1]; peptide region: H4 16-28, peptide modifications: H4R19me2a H4K20me3, binder concentration: 50 nM",0.0152 ± 0.00067
same,peptide microarray binding signal,"[1]; peptide region: H4 16-28, peptide modifications: H4R19me2a H4K20me3, binder concentration: 500 nM",0.0166 ± 0.00049
same,peptide microarray binding signal,"[2]; peptide region: H4 16-28, peptide modifications: H4R19me2a H4K20me3, binder concentration: 10 nM",0.0209 ± 0.00068
same,peptide microarray binding signal,"[2]; peptide region: H4 16-28, peptide modifications: H4R19me2a H4K20me3, binder concentration: 100 nM",0.0392 ± 0.009
same,peptide microarray binding signal,[3]; [10],0.0145 ± 0.0019
same,peptide microarray binding signal,[3]; [11],0.00981 ± 0.00045
same,peptide microarray binding signal,[4]; [10],0.0143 ± 0.0024
same,peptide microarray binding signal,[4]; [11],0.0104 ± 0.00022
KRHRKVLRDNIQG [H4 16-28 K R H Rme Kme3 V L R D N I Q G],peptide microarray binding signal,"[1]; peptide region: H4 16-28, peptide modifications: H4R19me1 H4K20me3, binder concentration: 50 nM",0.0047 ± 0.00026
same,peptide microarray binding signal,"[1]; peptide region: H4 16-28, peptide modifications: H4R19me1 H4K20me3, binder concentration: 500 nM",0.00638 ± 0.00038
same,peptide microarray binding signal,"[2]; peptide region: H4 16-28, peptide modifications: H4R19me1 H4K20me3, binder concentration: 10 nM",0.0104 ± 0.00011
same,peptide microarray binding signal,"[2]; peptide region: H4 16-28, peptide modifications: H4R19me1 H4K20me3, binder concentration: 100 nM",0.0129 ± 0.00048
same,peptide microarray binding signal,[3]; [12],0.00636 ± 0.00079
same,peptide microarray binding signal,[3]; [13],0.00867 ± 0.00021
same,peptide microarray binding signal,[4]; [12],0.0157 ± 0.0041
same,peptide microarray binding signal,[4]; [13],0.00871 ± 0.00013

# — the supplement of paper PMC4022240
